According to ChEMBL document CHEMBL4513216, “Probing the Open Global Health Chemical Diversity Library for Multistage-Active Starting Points for Next-Generation Antimalarials” (ACS Infect Dis, 2020):
The campaign covered roughly 69,000 compounds. About 8,600 (12%) showed an effect of 50% or more. Only a selection was taken, and strong results are over-represented in it overall.

tested on: Plasmodium berghei; assay: Screen against P. berghei liver stage (PbLuc), transformed with Luciferase, at 10uM; type: functional, HepG2; conditions: tested at 10 uM

Row | Compound | INHIBITION [%]
1 | C[C@]1(O)CN(CCC(N)=O)CC[C@@H]1Oc1cccc(F)c1 | 53
2 | CN(C)C(=O)c1cc(-c2ccccc2)[nH]n1 | -35
3 | CN(C)S(=O)(=O)N1CCCC(C)(c2ncc(C(N)=O)s2)C1 (stereo unspecified) | 23.9
4 | CN(C)S(=O)(=O)CCCN1CCc2c(ncn2C2CC2)C1 | 33.7
5 | COc1ccc(C)cc1C1(CNc2cncc(Cl)n2)CCOCC1 | -60.3
6 | COc1ccc(CCNC(=O)N2CCCC(c3nncn3C)C2)cc1 (stereo unspecified) | -12.1
7 | Cn1nc(C(=O)NC2CC(C)(C)NC(C)(C)C2)cc1NC(=O)C1CC1 | 21.8
8 | Cc1cccnc1NCCNc1cc(C(C)C)nc2ccnn12 | 43.9
9 | COc1cc(NC(=O)N(C)C(C2CC2)C2CC2)ncn1 | 88.4
10 | COc1nccc(N2CC[C@@H](N3CCN(C)CC3)[C@H](O)C2)c1C#N | -3.77
11 | CN(C)CCNC(=O)c1cc(-c2cnc(N3CCOCC3)nc2)cn1C | 19.4
12 | OCC1(Cc2cccc(Cl)c2)CCCN(c2ncccn2)C1 (stereo unspecified) | 11.4
13 | CNc1ncc(CN(C)C2CCN(C(C)C)CC2)cn1 | -52.2
14 | O=C([C@H]1CC[C@@H]2[C@@H](CCN2c2ncccn2)O1)N1CCCCO1 | -13.2
15 | O=C(c1ccc(Br)cc1F)N1CCc2ccncc21 | -4.91
16 | Cc1cc(C)nc(Nc2cncc(C3CCCN(S(C)(=O)=O)C3)n2)n1 (stereo unspecified) | 29.2
17 | CC(c1nc(C2CC2)no1)N1CCN(Cc2nnc(C3CC3)o2)CC1 (stereo unspecified) | -51.5
18 | Cc1cc(C(=O)N[C@H](C)c2onc(-c3cccnc3)c2C(=O)O)c(C)o1 | -30.7
19 | Cc1nc(CO[C@@H]2CN(Cc3cnn(C)c3)[C@@H]3COC[C@@H]32)cs1 | 50.1
20 | O=C(Nc1cccc(CNCc2ccsc2)c1)C1CC1 | 21.8
21 | CCNc1cc2c(nn1)CCN(C(=O)C(C)c1c(C)noc1C)C2 (stereo unspecified) | 31.9
22 | CN1CCN(C(=O)[C@H]2C[C@H]3[C@H](CCN3Cc3cccs3)O2)CC1 | -7.24
23 | OCCC1CN(c2nc(-c3ccncc3)nc3c2CCNCC3)CCO1 (stereo unspecified) | 11.8

Row | Compound | INHIBITION [%]
24 | CC(C)CN1C(=O)CC(N2CCN(c3ccc(F)cc3)CC2)C1=O (stereo unspecified) | 54
25 | CC(C)S(=O)(=O)N1CCC(c2[nH]ncc2S(C)(=O)=O)C1 (stereo unspecified) | 37.6
26 | COc1cccc(CC2(CO)CCCN(c3nccs3)C2)c1 (stereo unspecified) | 3.46
27 | Cc1n[nH]c(C)c1CC(=O)NCc1ccccc1Cl | 64.8
28 | CCOC(=O)NC1CCCN(Cc2ccc(-n3cncn3)c(C)c2)C1 (stereo unspecified) | -1.35
29 | Cc1ccc(S(=O)(=O)N2C[C@H]3C[C@H](NC(=O)c4ccnn4C)[C@H]3C2)cc1 | 77.9
30 | Cc1csc2c(C3CCCN(C(=O)Cn4cncn4)C3)nc(C)n12 (stereo unspecified) | 7.19
31 | Cc1noc(C)c1-c1cccc(CC2CCN(C(=O)c3cc[nH]n3)C2)n1 (stereo unspecified) | 46.1
32 | Cc1noc(C)c1CN(C)C(=O)COc1cccc(C#N)c1 | 8.08
33 | Cc1ccc(N2CCOC(C)(C(=O)N(C)C)C2)nn1 (stereo unspecified) | 18.3
34 | COCCN1C[C@@H]2CC[C@H]1CN(C(=O)c1ccc(Cl)cc1)C2 | 66.1
35 | COc1ccc(CN(C)c2ncc(S(N)(=O)=O)s2)c(OC)c1 | -28.2
36 | COc1cccc(C(=O)NCC(c2cccn2C)N2CCCC2)c1OC (stereo unspecified) | 75.6
37 | COc1cc(C#N)ccc1OCC(=O)NS(=O)(=O)c1cccnc1 | 19.4
38 | O=C(NCCC(O)c1ccoc1)Nc1cccs1 (stereo unspecified) | 13.8
39 | COCC(=O)N1CC[C@@H](N2CCOCC2)[C@@H]1Cc1cccnc1 | 27.6
40 | CCCNC(=O)C(C)NC(=O)Nc1ccccc1SC(F)F (stereo unspecified) | 41.5
41 | COCc1cc(CN(C)C(=O)c2c[nH]nc2-c2cccc(F)c2)n[nH]1 | -11.2
42 | CCC(C)N1Cc2c(C(=O)N3CCOCC3)nn(C)c2C1 (stereo unspecified) | 19.5
43 | CCn1c(C2CCNCC2)nn(CCn2ccc(C)n2)c1=O | 21.1
44 | CC(C(=O)N1CCCCCC1)N1CCN(c2nccs2)CC1 (stereo unspecified) | 31.1
45 | CC(O)CN1CCN(C(=O)c2cccc3[nH]ncc23)CC1 (stereo unspecified) | -31.8
46 | COc1ccnc(N(C)Cc2ccccc2OC(F)(F)F)n1 | 15.2

Row | Compound | INHIBITION [%]
47 | Clc1cncc(NCc2cccc(COC3CCOCC3)c2)n1 | -16.8
48 | CC1CCN(CC(O)CNc2ccc(Cl)cn2)CC1 (stereo unspecified) | 35.6
49 | CN(Cc1ccccc1OC(F)(F)F)C(=O)C1CCCN(C(N)=O)C1 (stereo unspecified) | -116
50 | COc1cccc(CN(C)C(=O)CCC(=O)c2ccccc2)c1OC | -16.9
51 | CN1CCN(Cc2cnc3n2CCN(Cc2cccs2)C3)CC1 | 30.7
52 | O=C1CCC2(CCC(NC(=O)NCc3cccnc3)CC2)N1 (stereo unspecified) | 35.8
53 | CC(=O)N1CCC2(CC1)C(=O)N(c1ccc(C)nc1)CCN2CC(C)C | 60
54 | CCc1cnc(N)nc1N(C)CCc1cnn(C)c1 | 2.84
55 | CCNc1cc2c(nn1)CCN(C(=O)c1ccc(-n3cnnc3)cc1)C2 | 19.6475
56 | Cc1nc(CN2C(=O)C[C@@H]3[C@@H]2CCN3Cc2cnn(C)c2)cs1 | -8.51
57 | COc1cccc(N2C(=O)CC3(CCCNC3)C2=O)c1 (stereo unspecified) | -33.1
58 | COc1cc(C)sc1C(=O)N1CCCC(n2nc(C)nc2C)C1 (stereo unspecified) | 48.2
59 | COCCO[C@H]1CCN(C(=O)c2ccsc2)[C@H]1Cc1cnn(C)c1 | -17.9
60 | CC(=O)N1CCCN(C(=O)c2oc(Br)cc2C)CC1 | 58.5
61 | CCOCCCn1c(NC(=O)c2cnc(C)s2)nc2ccccc21 | 57
62 | CCn1cc(CN2CCN(Cc3cccc(OC)c3)C(=O)C2)cc1C#N | 56.3
63 | CCN1CCC2(CC1)CC(NC(=O)c1csnn1)c1ccccc1O2 (stereo unspecified) | 41.2
64 | Cc1ccc(N2CCc3sc(C(=O)NCCN4CCCC4)cc32)nn1 | -15.2
65 | O=C(N1CCCC1)N1CCN(Cc2cccnc2)c2ncccc2C1 | 31.2
66 | c1cnc(N2CCCC(c3n[nH]c4ncccc34)C2)nc1 (stereo unspecified) | -27.1
67 | CN(C)C(=O)CO[C@H]1CN(Cc2nccs2)[C@@H]2COC[C@H]12 | 0.71
68 | CC(C)n1ncc2c1NC(=O)CC21C(=O)Nc2c(Cl)cc(Br)cc21 (stereo unspecified) | -23.7
69 | COCCN1CCC2(CCN(Cc3ccc(OC)cc3)CC2)C1=O | 38.3

Row | Compound | INHIBITION [%]
70 | CC(Cn1ccnc1)NC(=O)N(C)Cc1ccc2c(c1)OCO2 (stereo unspecified) | 7.12
71 | COc1cccc(CC(=O)N2CCC(NCc3c[nH]nc3C)CC2)c1 | -17.35
72 | CC(C)n1ncc2cc(NC(=O)N3CCC(N4CCCC4)C3)cnc21 (stereo unspecified) | 53.3
73 | COc1ccc(CN2CCn3cc(CN4CCN(C)CC4)nc3C2)cc1 | 40.4
74 | CS(=O)(=O)N1CCO[C@@H]2CN(Cc3ccc(F)cc3)C[C@@H]2C1 | 61.9
75 | Cc1ccc(C(=O)N2CCC3(CCCN(c4ccc(C)nn4)C3)C2)cn1 (stereo unspecified) | 18.6
76 | CC1C(=O)NCCN1CCOc1ccc(C#N)cc1 (stereo unspecified) | -17.2
77 | Cn1cc(CCC(=O)N2C[C@H]3CC[C@@H](C2)N(Cc2ccccn2)C3)cn1 | 6.11
78 | O=C1CC(NS(=O)(=O)c2ccc(F)c(Cl)c2)CN1 (stereo unspecified) | -6.67
79 | NS(=O)(=O)c1cc(C(=O)N2CCCCC2)cs1 | 30.7
80 | COc1cc2nc(NCCNS(C)(=O)=O)cc(C)c2cc1OC | 50.3
81 | CCN(c1ccc(C(=O)N2CCCC(C)C2)cc1)S(=O)(=O)CC (stereo unspecified) | 10.1
82 | CNS(=O)(=O)c1ccc(CNC(=O)NCC2CCC2)cc1 | -75.2
83 | Cc1nnc(N2CCCC3(CN(Cc4cccnc4)CCO3)C2)o1 (stereo unspecified) | 22.2
84 | Cc1csc2c(N3CCNC(C(=O)NCc4cccnc4)C3)ncnc12 (stereo unspecified) | 16.9
85 | CCc1nc(CN(C(C)=O)C2CCN(Cc3ccccc3F)C2)no1 (stereo unspecified) | -11.4
86 | CCN1CCC(CC(=O)N2CCc3sc(C(=O)N(C)C)cc3C2)CC1 | 64
87 | Fc1cnc(N2CC[C@@H]3O[C@H](COCc4ccccn4)CC[C@@H]32)nc1 | -21.7
88 | O=C(NCC1CCN(CCc2ccccc2)C1)c1c(F)cccc1F (stereo unspecified) | 45.1
89 | COc1ccc(Cl)cc1CC(=O)NS(=O)(=O)c1ccc(C(N)=O)cc1 | -18
90 | CN1CC2(CCN(C(=O)Cc3ccccn3)CC2)OCC1=O | -28.2
91 | N#Cc1cc(C#N)c(SCC(=O)Nc2ccc(F)cc2)nc1N | 35.1
92 | c1nc(NCC2(N3CCOCC3)CCSC2)c2sccc2n1 (stereo unspecified) | 91.1

Row | Compound | INHIBITION [%]
93 | Cc1n[nH]c(C)c1C1COCCN1C(=O)c1ccc2c(c1)CCO2 (stereo unspecified) | 32.125
94 | Cc1occc1C(=O)NCC(=O)NCCOc1ccc2c(c1)CCC2 | 42.3
95 | Fc1ccccc1CN1CCCN(c2ccc3cc[nH]c3n2)CC1 | 70.4
96 | CC(C(=O)O)n1nc(C(F)(F)F)c(Cl)c1C1CC1 (stereo unspecified) | 7.3
97 | COC[C@]12COC[C@H]1CN(S(=O)(=O)c1cccnc1)C2 | 33
98 | Cc1cc(NC(C)Cn2cccn2)n2nccc2n1 (stereo unspecified) | 33
99 | O=C(O)Cc1cccc(-n2ccnc2-c2ccc(F)c(Cl)c2)c1 | -10.5
100 | CCN1Cc2c(C(=O)NCC3CC3)ncn2-c2ccccc2S1(=O)=O | 0.139
101 | COCC(=O)N1CCCC1c1cccc(C)c1C (stereo unspecified) | 17.1
102 | CCOCCCNC(=O)NCc1c(C)nn(C)c1C | 52.5
103 | Oc1cc(CN2CCC(O)(Cn3ccnc3)CC2)nc2ccc(F)cc12 | 62.8
104 | COC1CCN(C(=O)Cc2csc(-c3ccc(F)cc3)n2)CC1 | -7.35
105 | CC(C#N)CN(C)C(=O)CCNC(=O)C(C)(C)C (stereo unspecified) | -6.91
106 | O=C1O[C@@H]2CN(Cc3cc4ccccc4o3)C[C@@H]2N1Cc1ccccn1 | 55
107 | CCNc1ncc(C(=O)NCc2csc(C)n2)cn1 | 35.4
108 | O=C1CCC2(CCC(NCc3ccoc3)CC2)N1 (stereo unspecified) | 2.58
109 | Cn1cc(NC(=O)Nc2ccc3c(c2)OCO3)cn1 | 24
110 | CC(C)C(=O)N1CCC(C)(c2cc(O)[nH]n2)CC1 | -4.87
111 | O=C(NCC(F)F)c1cc(-c2ccccc2)nc2ncnn12 | 60.2
